# Results taken from PubChem BioAssay (Tox21).
# Where “and” joins values, the source holds several entries; their conditions need not be identical. Identical values can stand only once. Inconclusive results are not listed. Where a call stands in place of a potency, no number is given. Where a structure was tested more than once in an assay, its records may differ in their call. Calls of active or inactive are those of the source. Unless noted, the call rests on the fitted dose curve; in most records, active means well fitted curve in the direction sought with a large enough effect in the repeat runs; inconclusive means weak or mixed curves; inactive means no such curve, though single readings can be large; an effect the other way counts as inactive or inconclusive.
# Columns and labels:
# [1] = A CellTox Green Cytotoxicity Assay to monitor cytotoxicity in HepG2 cells - 8 hour (AID 1224890); further: nearly all actives have a fitted effect of over 45% in size
# Outline: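 Nonlytic assay: viable cells exclude the dye, so fluorescence scales with cell death. HepG2 at 600 cells/well, compounds added after 5 h, signal read across 40 h.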
# [2] = qHTS assay to identify small molecule antagonists of the estrogen receptor alpha (ER-alpha) signaling pathway using the BG1 cell line in the presence of 0.1 nM 17-beta-estradiol - cell viability counter screen (AID 1259241); further: nearly all actives have a fitted effect of over 40% in size
# Outline: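 Estradiol-stimulated (0.1 nM) VM7Luc4E2 cells exposed to compounds 22 hr; viability measured by fluorescence of cleaved CellTiter-Fluor substrate after 30 min.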
# [3] = qHTS assay to identify small molecule antagonists of the androgen receptor (AR) signaling pathway using the MDA cell line in the presence of 0.5 nM R1881 - cell viability counter screen (AID 1259242); further: nearly all actives have a fitted effect of over 45% in size
# Outline: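 R1881 at 0.5 nM final stimulated MDA-kb2 cells during 16 hr compound treatment at 37C. Cytotoxicity read: CellTiter-Fluor fluorescence after 30 min.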
# [4] = molecular target: Estrogen receptor (Homo sapiens) (UniProt P03372); assay: qHTS assay to identify small molecule antagonists of the estrogen receptor alpha (ER-alpha) signaling pathway using the BG1 cell line in the presence of 0.1 nM 17-beta-estradiol (AID 1259244); further: nearly all actives have a fitted effect of over 50% in size
# Sequence of Estrogen receptor (Homo sapiens) (P03372 whole entry, looked up): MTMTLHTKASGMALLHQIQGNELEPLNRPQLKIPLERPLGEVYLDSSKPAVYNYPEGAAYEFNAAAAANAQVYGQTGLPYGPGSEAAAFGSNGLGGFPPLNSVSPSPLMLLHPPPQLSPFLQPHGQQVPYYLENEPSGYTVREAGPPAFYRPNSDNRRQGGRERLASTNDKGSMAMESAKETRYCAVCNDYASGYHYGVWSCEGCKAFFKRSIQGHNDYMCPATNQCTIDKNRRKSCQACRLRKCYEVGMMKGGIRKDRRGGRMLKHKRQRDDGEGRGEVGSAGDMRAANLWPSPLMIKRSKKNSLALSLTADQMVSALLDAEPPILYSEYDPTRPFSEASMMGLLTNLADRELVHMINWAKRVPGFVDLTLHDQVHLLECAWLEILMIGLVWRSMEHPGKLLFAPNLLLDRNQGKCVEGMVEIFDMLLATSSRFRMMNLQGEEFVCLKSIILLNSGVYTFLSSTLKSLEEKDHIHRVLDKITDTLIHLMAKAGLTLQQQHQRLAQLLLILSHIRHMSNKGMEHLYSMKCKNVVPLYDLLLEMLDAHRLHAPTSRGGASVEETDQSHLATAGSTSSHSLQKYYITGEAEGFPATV
# Outline: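 VM7Luc4E2; 4xERE-luciferase; 0.1 nM E2 final; 22 h co-incubation, 37C; ONE-Glo luminescence after 30 min at room temperature.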
# [5] = qHTS assay to identify small molecule phospholipidosis (PLD) inducers (AID 1259344; active means well fitted curve in the direction sought with a large enough effect; an effect the other way counts as inactive or inconclusive)
# Outline: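 Fluorescent phospholipid staining (LipidTOX Red) measured by automated microscopy in fixed HepG2 cells after 24 h treatment; nuclei counterstained with Hoechst 33342; amiodarone as reference inducer.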
# [6] = qHTS assay to identify small molecule HDAC inhibitors (AID 1259364);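 further: wild-type HCT-116 cells with endogenous class I/II HDAC activity; top concentration of the series differs between compounds; nearly all actives have a fitted effect of over 45% in size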
# Outline: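 Relative class I and II HDAC activity is taken from the luminogenic signal in HCT-116 cells, with compound exposure 2 hr and reagent development 30 min at room temperature.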
# [7] = qHTS assay to identify small molecule HDAC inhibitors - cell viability counter screen (AID 1259365); further: series mostly up to about 92 µM; nearly all actives have a fitted effect of over 50% in size
# Outline: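 After overnight seeding at 1,500 cells per well, wild-type HCT-116 cultures took up compounds in DMSO for 2hr at 37 C. Viable cell content came from luminescence with CellTiter-Glo.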
# [8] = qHTS assay to identify small molecule antagonists of the sonic hedgehog signaling (Shh) pathway - cell viability counter screen (AID 1259367); further: nearly all actives have a fitted effect of over 55% in size; further: potency means the concentration at half of the fitted maximal effect
# Outline: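 Using CellTiter-Fluor, viability of Gli1-Luc reporter 3T3 cells is read by fluorescence in the wells used for the Shh luciferase assay. Treatment lasts 23 hr with conditioned medium, then reagent 1 hr at 37C.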
# [9] = qHTS assay to identify small molecule agonists of the sonic hedgehog signaling (Shh) pathway (AID 1259368; calls by dose curve;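 further: NIH/3T3-derived 3T3Gli1-Luc cells carrying a stable Gli1-driven firefly luciferase reporter; series mostly up to about 92 µM; nearly all actives have a fitted effect of over 15% in size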)
# Outline: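 Mouse fibroblast (NIH/3T3) reporter cells with stably integrated Gli1-Luc were treated 24 hr with compound; firefly luciferase luminescence served as the read-out.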
# [10] = qHTS assay to identify small molecule antagonists of the sonic hedgehog signaling (Shh) pathway (AID 1259369; calls by dose curve; further: nearly all actives have a fitted effect of over 45% in size; further: potency means the concentration at half of the fitted maximal effect)
# Outline: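 Conditioned medium drives Shh signalling in 3T3Gli1-Luc cells; compounds in DMSO co-applied, 24hr at 37 C, then luciferase luminescence.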
# [11] = molecular target: Estrogen receptor beta (Homo sapiens) (UniProt Q92731); assay: qHTS assay to identify small molecule agonists of the estrogen receptor beta (ER-beta) signaling pathway (AID 1259377; active means well fitted activation curve with a large enough effect in the signal ratio in the repeat runs, not every such curve was filed as active; the % refers to the signal ratio)
# Sequence of Estrogen receptor beta (Homo sapiens) (Q92731 whole entry, looked up): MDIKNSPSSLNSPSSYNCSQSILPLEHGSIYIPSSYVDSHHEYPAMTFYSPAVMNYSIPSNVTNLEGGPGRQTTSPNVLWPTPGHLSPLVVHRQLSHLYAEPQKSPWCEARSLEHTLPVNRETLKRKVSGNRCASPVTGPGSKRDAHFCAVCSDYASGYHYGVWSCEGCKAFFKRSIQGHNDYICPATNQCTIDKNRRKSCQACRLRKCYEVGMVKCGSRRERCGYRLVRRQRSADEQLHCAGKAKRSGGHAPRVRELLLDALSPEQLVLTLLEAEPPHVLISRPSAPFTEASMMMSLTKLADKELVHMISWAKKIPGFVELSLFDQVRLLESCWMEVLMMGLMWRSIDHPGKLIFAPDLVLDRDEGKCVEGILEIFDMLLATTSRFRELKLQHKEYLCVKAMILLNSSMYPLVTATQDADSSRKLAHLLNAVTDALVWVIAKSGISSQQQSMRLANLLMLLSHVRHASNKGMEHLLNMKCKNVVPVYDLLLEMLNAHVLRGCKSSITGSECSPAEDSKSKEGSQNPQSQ
# Outline: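 Read-out: beta-lactamase FRET fluorescence. Cell line: ER-beta-UAS-bla HEK293T in 2% charcoal-stripped FBS. Exposure: 16 hr at 37C. Substrate step: 2 h at room temperature.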
# [12] = molecular target: Estrogen receptor beta (Homo sapiens) (UniProt Q92731); assay: qHTS assay to identify small molecule antagonists of the estrogen receptor beta (ER-beta) signaling pathway (AID 1259378; active means well fitted inhibition curve with a large enough effect in the signal ratio in the repeat runs, not every such curve was filed as active; the % refers to the signal ratio; further: potency means the concentration at half of the fitted maximal effect)
# Outline: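 Antagonist mode: compounds added to beta-lactamase reporter HEK293T ER-beta-UAS cells stimulated with E2 (1nM final), 16 hr at 37C. LiveBLAzer B/G FRET substrate, 2 hours room temperature, fluorescence read-out.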
# [13] = qHTS assay to identify small molecule agonists of the androgen receptor (AR) signaling pathway in the presence of an antagonist - cell viability counter screen (AID 1259379);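 further: MDA-kb2 human breast cancer cells carrying an MMTV luciferase reporter; series mostly up to about 92 µM; nearly all actives have a fitted effect of over 25% in size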
# Outline: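 A CellTiter-Fluor read-out measured viability of MDA-kb2 reporter cells (MMTV promoter with AR and GR response elements). Treatment: nilutamide 3.0uM final with compounds at 15 concentrations, 16 hr, 37C, 0% CO2.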
# [14] = qHTS assay to identify small molecule agonists of the estrogen receptor beta (ER-beta) signaling pathway - cell viability counter screen (AID 1259380); further: nearly all actives have a fitted effect of over 30% in size; further: potency means the concentration at half of the fitted maximal effect
# Outline: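 Cells used were ER-beta-UAS-bla HEK293T in medium with 2% charcoal-stripped FBS. They were treated for 16 hr at 37C. Viability came from CellTiter-Glo luminescence.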
# [15] = qHTS assay to identify small molecule antagonists of the estrogen receptor beta (ER-beta) signaling pathway - cell viability counter screen (AID 1259382); further: series mostly up to about 92 µM; nearly all actives have a fitted effect of over 55% in size
# Outline: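 Agonist-stimulated (1nM E2) ER-beta-UAS-bla HEK293T cells are incubated with library compounds for 16 hr at 37C. Cell viability is then assessed in the reporter-assay wells by adding CellTiter-Glo and reading luminescence after 30 min.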
# [16] = molecular target: Estrogen receptor (Homo sapiens) (UniProt P03372); assay: qHTS assay to identify small molecule agonists of the estrogen receptor alpha (ER-alpha) signaling pathway in the presence of an antagonist (AID 1259383; calls by dose curve; further: top concentration of the series differs between compounds; nearly all actives have a fitted effect of over 15% in size)
# Outline: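 Using VM7Luc4E2 cells seeded 24hr before treatment, antagonist ICI-182,780 (10.0nM final) was added, followed by compounds at 15 concentrations. Plates incubated 22hr; ONE-Glo luminescence quantified reporter activity.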
# [17] = qHTS assay to identify small molecule agonists or antagonists of the thyroid stimulating hormone receptor (TSHR) signaling pathway - wild type cell line counter screen (AID 1259384; calls by dose curve)
# Outline: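 Counter screen in untransfected Hek293: compounds (15-point titration, triplicate) plus phosphodiesterase inhibitor Ro20-1724 added after 18 h plating; 30 min RT. Intracellular cAMP via competitive d2/cryptate immunoassay, 1 h incubation.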
# [18] = molecular target: Thyrotropin receptor (Homo sapiens) (UniProt P16473); assay: qHTS assay to identify small molecule antagonists of the thyroid stimulating hormone receptor (TSHR) signaling pathway (AID 1259385; calls by dose curve; further: nearly all actives have a fitted effect of over 20% in size)
# Sequence of Thyrotropin receptor (Homo sapiens) (P16473 whole entry, looked up): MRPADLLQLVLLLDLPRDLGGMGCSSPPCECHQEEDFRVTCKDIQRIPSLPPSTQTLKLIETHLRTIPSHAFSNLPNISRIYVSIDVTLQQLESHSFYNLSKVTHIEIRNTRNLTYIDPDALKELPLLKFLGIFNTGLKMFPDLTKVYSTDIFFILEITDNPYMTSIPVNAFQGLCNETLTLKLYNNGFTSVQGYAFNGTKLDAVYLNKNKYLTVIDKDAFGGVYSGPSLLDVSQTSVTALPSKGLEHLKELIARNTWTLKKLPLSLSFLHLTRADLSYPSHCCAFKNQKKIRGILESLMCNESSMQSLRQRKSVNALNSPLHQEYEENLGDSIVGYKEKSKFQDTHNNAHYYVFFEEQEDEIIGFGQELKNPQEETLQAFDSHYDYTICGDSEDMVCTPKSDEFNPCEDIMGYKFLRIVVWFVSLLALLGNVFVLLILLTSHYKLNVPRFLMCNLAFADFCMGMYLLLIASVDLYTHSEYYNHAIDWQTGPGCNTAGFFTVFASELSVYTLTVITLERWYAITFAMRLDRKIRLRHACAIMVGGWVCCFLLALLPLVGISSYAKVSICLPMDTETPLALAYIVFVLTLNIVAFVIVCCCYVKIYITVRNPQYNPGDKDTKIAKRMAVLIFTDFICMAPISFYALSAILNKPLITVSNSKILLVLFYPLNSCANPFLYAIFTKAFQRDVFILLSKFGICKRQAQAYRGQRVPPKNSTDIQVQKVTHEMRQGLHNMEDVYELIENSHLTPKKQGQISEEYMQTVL
# Outline: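 Antagonist mode: compound-treated TSHR-expressing HEK293 cells were stimulated with 1.5 ng/mL TSH (final) in presence of Ro20-1724 for 30 min at RT. HTRF cAMP detection after 1 h; each compound tested at 15 concentrations, triplicate.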
# [19] = qHTS assay to identify small molecule agonists of the sonic hedgehog signaling (Shh) pathway - cell viability counter screen (AID 1259366); further: nearly all actives have a fitted effect of over 50% in size
# Outline: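 Same-well cytotoxicity read. Gli1-Luc reporter 3T3 cells; compounds 24hr, 37C/5% CO2; CellTiter-Fluor fluorescence.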
# [20] = molecular target: Androgen receptor (Homo sapiens) (UniProt P10275); assay: qHTS assay to identify small molecule agonists of the androgen receptor (AR) signaling pathway in the presence of an antagonist (AID 1259381; calls by dose curve; further: nearly all actives have a fitted effect of over 15% in size)
# Sequence of Androgen receptor (Homo sapiens) (P10275 whole entry, looked up): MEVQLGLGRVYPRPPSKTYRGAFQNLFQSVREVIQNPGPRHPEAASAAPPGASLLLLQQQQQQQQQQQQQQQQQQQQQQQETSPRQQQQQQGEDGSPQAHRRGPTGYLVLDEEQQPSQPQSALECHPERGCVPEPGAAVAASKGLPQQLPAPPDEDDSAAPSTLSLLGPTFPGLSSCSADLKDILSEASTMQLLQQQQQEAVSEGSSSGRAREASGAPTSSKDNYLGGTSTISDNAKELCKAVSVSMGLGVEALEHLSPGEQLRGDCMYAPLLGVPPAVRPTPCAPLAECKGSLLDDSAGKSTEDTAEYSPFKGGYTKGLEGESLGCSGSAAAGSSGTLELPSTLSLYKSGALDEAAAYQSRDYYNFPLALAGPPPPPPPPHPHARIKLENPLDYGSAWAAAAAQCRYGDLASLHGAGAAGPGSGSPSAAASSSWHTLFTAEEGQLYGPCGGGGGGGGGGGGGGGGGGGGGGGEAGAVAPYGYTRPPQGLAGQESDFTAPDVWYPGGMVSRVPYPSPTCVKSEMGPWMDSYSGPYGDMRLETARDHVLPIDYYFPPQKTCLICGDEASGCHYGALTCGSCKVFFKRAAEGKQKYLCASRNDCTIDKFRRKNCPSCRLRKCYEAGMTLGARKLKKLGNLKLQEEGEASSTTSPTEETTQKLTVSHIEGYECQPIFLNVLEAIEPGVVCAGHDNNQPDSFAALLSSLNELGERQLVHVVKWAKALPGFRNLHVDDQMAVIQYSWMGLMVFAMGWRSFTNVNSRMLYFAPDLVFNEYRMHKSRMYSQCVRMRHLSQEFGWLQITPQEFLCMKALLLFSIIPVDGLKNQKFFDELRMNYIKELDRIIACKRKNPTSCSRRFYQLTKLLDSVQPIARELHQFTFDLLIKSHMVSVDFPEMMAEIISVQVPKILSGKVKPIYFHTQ
# Outline: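 Using human MDA-kb2 cells with an MMTV promoter–luciferase construct (AR and GR response elements), agonist activity is scored under 3.0uM nilutamide (final) co-treatment; 16hr incubation, 37C, luminescence readout via ONE-Glo.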
Compound,Potency [1],Potency [2],Potency [3],Potency [4],outcome [5],Potency [6],outcome [7],Potency [8],outcome [9],Potency [10],outcome [11],Potency [12],Potency [13],Potency [14],Potency [15],Potency [16],outcome [17],outcome [18],Potency [19],Potency [20]
C[C@]12C=CC(=O)C=C1CC[C@@H]1[C@@H]2[C@@H](O)C[C@@]2(C)[C@H]1CC[C@]2(O)C(=O)CO,inactive,inactive,inactive,inactive,inactive,inactive,inactive,inactive,inactive,inactive,inactive,inactive,inactive,inactive,inactive,inactive,,,,
Cc1cn([C@H]2C[C@H](N=[N+]=[N-])[C@@H](CO)O2)c(=O)[nH]c1=O,inactive,inactive,inactive,inactive,inactive,inactive,inactive,70.5 µM (active) and inactive,inactive,17.7 µM (active) and inactive,,,inactive,inactive,inactive,inactive,,,,
Cn1cc[nH]c1=S,inactive,inactive,inactive,inactive,inactive,inactive,inactive,inactive,inactive,inactive,inactive,43.2 µM (active) and inactive,inactive,inactive,inactive,inactive,inactive,inactive,,
NC(=O)c1cnccn1,inactive,inactive,inactive,inactive,inactive,inactive,inactive,inactive,inactive,inactive,inactive,inactive,inactive,inactive and 33.5 µM (active),inactive,inactive,,,inactive,
CC(O)C(=O)O (stereo unspecified),inactive,inactive,inactive,inactive,inactive,inactive,inactive,inactive,inactive,inactive,,,inactive,inactive,inactive,inactive,inactive,inactive,,
CC(C)(Oc1ccc(C2CC2(Cl)Cl)cc1)C(=O)O (stereo unspecified),inactive,inactive,inactive,inactive,inactive,inactive,inactive,inactive,inactive,inactive,inactive,inactive,inactive,inactive,inactive,inactive,inactive,inactive,inactive,inactive
CCCNC(=O)NS(=O)(=O)c1ccc(Cl)cc1,inactive,inactive,inactive,inactive,inactive,inactive,inactive,inactive,inactive,inactive,inactive,inactive,inactive,inactive,inactive,inactive,inactive,inactive,,
CC(=O)Nc1nnc(S(N)(=O)=O)s1,inactive,inactive,inactive,inactive,inactive,inactive,inactive,inactive,inactive,inactive,inactive,inactive,inactive,inactive,inactive,inactive,inactive,inactive,inactive,
O=c1ccc2ccccc2o1,inactive,inactive,inactive,inactive,inactive,inactive,inactive,inactive,inactive,inactive,inactive,inactive,inactive,inactive,inactive,inactive,inactive,inactive,inactive,
O=c1cc[nH]c(=S)[nH]1,inactive,inactive,inactive,inactive,inactive,inactive,inactive,inactive,inactive,inactive,inactive,inactive,inactive,inactive,inactive,inactive,inactive,inactive,,
CCCCC(CC)COC(=O)/C=C/c1ccc(OC)cc1 (stereo unspecified),inactive,inactive,inactive,inactive,inactive,inactive,inactive,inactive,inactive,inactive,,,inactive,inactive,inactive,inactive,inactive,inactive,inactive,inactive
NC(=O)c1ccccc1O,inactive,inactive,inactive,inactive,inactive,inactive,inactive,inactive,inactive,inactive,inactive,inactive,inactive,inactive,inactive,inactive,inactive,inactive,inactive,
Nc1ccc(O)c(C(=O)O)c1,inactive,inactive,inactive,inactive,inactive,inactive,inactive,inactive,inactive,inactive,inactive,inactive,inactive,inactive,inactive,inactive,inactive,inactive,inactive,
O=C(O)CCC(=O)O,inactive,inactive,inactive,inactive,inactive,inactive,inactive,inactive,inactive,inactive,,,inactive,inactive,inactive,inactive,inactive,inactive,,
Cc1ccc(C)c(OCCCC(C)(C)C(=O)O)c1,inactive,inactive,inactive,inactive,inactive,inactive,inactive,inactive,inactive,inactive,inactive,inactive,inactive,inactive,inactive,inactive,inactive,inactive,,inactive
